From PubChem BioAssay (NCI)
This is part of a sample that, as a whole, favours compounds with a hit. Of some 83,000 tested, about 20% had one in any assay.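 Percent growth is the endpoint: 0 to 100 indicates growth inhibition (40 means 60% inhibition), 0 means no net growth, and negative values indicate cell death.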 Calls of active or inactive are those of the source. How the source made its calls: active means growth percent below 10; inactive means the rest.

test system: SR leukemia; experiment: NCI-60 one-dose screen, 48 h (100 = growth as untreated, 0 = no growth, -100 = all killed); conditions: 10 µM unless noted

SMILES	growth
O=c1[nH]c2ccc(Cl)cc2cc1CSc1ccccc1Nc1nccc(-c2ccc(Cl)cc2)n1	77.2% (inactive)
CC(C)(C)OC(=O)N1C(=O)c2c(c3c4ccccc4[nH]c3c3ccc4ccccc4c23)C1=O	23% (inactive)
CNC(=O)c1cc(-c2ccc(NC(=O)Nc3ccc(N4CCN(C)CC4)c(C(F)(F)F)c3)cc2)nc2cccnc12	-45.4% (active)
C/C(=N/NC(N)=S)c1ccc(Nc2nc(SCC(C)C)nc(-c3ccc(F)cc3)c2C#N)cc1	42.8% (inactive)
CCCCN1C(=O)/C(=c2\sc3n(c2=O)C2C(NN=3)N(CC)C(=O)N2CC)c2cc(Cl)ccc21 (stereo not drawn)	14.1% (inactive)
COc1cc(-c2nc3ccc(-c4nnc(SCC(=O)Nc5ccc(C(C)=O)cc5)o4)cc3[nH]2)cc(OC)c1OC	96.5% (inactive)
N#Cc1c(-c2ccc(Cl)cc2)nc(SCc2ccc(F)cc2)nc1N1CCNCC1	-48.5% (active)
Cn1cc(-c2cc(N)n3nc(-c4cn(C)c5ccc(Br)cc45)cc3n2)c2cc(Br)ccc21	-13.5% (active)
Cc1cc(C(=O)Nc2sc3c(c2C(N)=O)CCC(=O)C3)ccc1OCCN1CCCCC1	81.6% (inactive)
NS(=O)(=O)c1ccc(Nc2nc(SCC(=O)c3ccc(Cl)cc3)nc3ccccc23)cc1	79.6% (inactive)
CC(C)(C)Nc1nc2c(OCCc3ccccc3)cccn2c1-c1ccc(O)cc1	32.5% (inactive)
CCOc1ccc2nc(NC(=O)c3ccc(C(F)(F)F)cc3)sc2c1	89.5% (inactive)
N#Cc1c(-c2ccc(Cl)cc2)nc(SCc2ccc([N+](=O)[O-])cc2)nc1N1CCNCC1	-43.3% (active)
Cc1cccc(/C=C/c2nn3c(-c4ccco4)nnc3s2)c1	79% (inactive)
Cc1sc2c(c1C)c(=O)nc1c(-c3nc(-c4ccc(F)cc4)no3)n[nH]n12	97.6% (inactive)
C[C@@H]1CN(c2ccc3ncc(C#Cc4cncc(C(=O)Nc5ccc(CN6CCN(C)CC6)c(C(F)(F)F)c5)c4)n3n2)C[C@H](C)O1	-24.3% (active)
Nc1c(C(=O)Nc2ccc(Cl)cc2)sc2nc(-c3cnccn3)cc(-c3cccs3)c12	40.7% (inactive)
O=c1[nH]c2ccccc2cc1CSc1ccccc1Nc1nccc(-c2ccc(C(F)(F)F)cc2)n1	53.7% (inactive)
Cc1c(Nc2nnc(SCC(=O)Nc3sc4c(c3C#N)CCCC4)s2)c(=O)n(-c2ccccc2)n1C	98.5% (inactive)

SMILES	growth
CS(=O)(=O)c1ccc(-c2nc3ccccn3c2C=Nc2ccc(Cl)cc2)cc1	96.8% (inactive)
N[C@@H](Cc1cn(-c2c3ccccc3nc3ccccc23)nn1)C(=O)O	86% (inactive)
CC(C)(C)Nc1nc2c(OCCc3ccccc3)cccn2c1-c1cccc(F)c1	-0.873% (active)
CCN1C(=S)N(c2ccccc2)C2NC(=O)N(/N=C/C=C/c3ccccc3OC)C21 (stereo not drawn)	40.9% (inactive)
CCOC(=O)c1csc(NC(=O)CSc2nc3sc4c(c3c(=O)n2-c2ccc(Cl)cc2)CCCC4)n1	95.9% (inactive)
Cc1ccc(CNS(=O)(=O)/N=C2\NC(=O)NC2=C(Cl)Cl)cc1	69.5% (inactive)
CO/N=C1\CCc2c(sc(NC(=O)c3cccc(C(F)(F)F)c3)c2C(N)=O)C1	37.1% (inactive)
O=C(CSc1nc2sc3c(c2c(=O)n1-c1ccc(Cl)cc1)CCCC3)N/N=C/c1ccc(F)cc1	39.6% (inactive)
CN1CCN(Cc2ccc(NC(=O)c3cncc(C#Cc4cnc5[nH]ncc5c4)c3)cc2C(F)(F)F)CC1	10.6% (inactive)
CC(C)(C)Nc1nc2c(OCCc3ccccc3)cccn2c1-c1ccc(Cl)cc1	1.41% (active)
N#Cc1c(-c2ccc(Cl)cc2)nc(SCc2ccccc2)nc1N1CCNCC1	-24.8% (active)
COc1ccc(/C=C/C(=O)c2ccc(NC(=O)CSc3nnc(-c4ccc5nc(-c6ccc(Cl)cc6)[nH]c5c4)o3)cc2)cc1	80.5% (inactive)
CC(=O)Nc1cc(F)cc(-c2ccc3[nH]cc(-c4ccccc4)c3n2)c1	-1.91% (active)
C=CCSc1ccc2c(c1)C(N1CCNCC1)=Nc1ccccc1O2	14.4% [8.25 µM] (inactive)
Fc1ccc(-c2nc(C(Cl)Cl)nc3cc(-c4ccccc4)nn23)cc1	0.553% (active)
COc1ccc(NC2=C(Cl)C(=O)C(C)=C(C)C2=O)cc1OC	84.5% (inactive)
O=C1[C@H]2Cc3c([nH]c4ccccc34)[C@@H](c3ccc(Br)cc3)N2C(=O)CN1C1CCN(Cc2ccccc2)CC1	-10.6% (active)
Cn1c(SCC(=O)c2cccs2)nc2ccccc2c1=O	90.4% (inactive)
C/C(=C(/c1ccc(Cl)cc1)c1ccc(OCCN)cc1)c1ccc(C)cc1	88.6% (inactive)
